Most compounds without a hit are left out; they make up all but 2.3% or so of the library.
UBC13 polyUb – inhibitors of human UBC13 polyubiquitin chain formation; inhibition, % at 20 µM; TR-FRET; 330,000 compounds, 0.47% hits; in the data active = inhibition above about 45%, passing the limit was not always enough
MEKK3 PB1 HTS – MEKK3-MEK5 PB1 interaction, increase or decrease; Q99759; bead-based flow cytometry, Alexa488-MEK5 binding to MEKK3; actives lie on both sides; 0 = blocked by unlabeled MEK5, 100 = vehicle; binding response (% of control), % at 10 µM; 290,000 compounds, 1.4% hits; AID 1529;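 active = binding response more than 3 SD above or below the average of its plate-row segment, actives on both sides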;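 also: Alexa488 bead fluorescence after subtracting the streptavidin-only scavenger bead signal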
Target sequence (Q99759 whole entry, looked up): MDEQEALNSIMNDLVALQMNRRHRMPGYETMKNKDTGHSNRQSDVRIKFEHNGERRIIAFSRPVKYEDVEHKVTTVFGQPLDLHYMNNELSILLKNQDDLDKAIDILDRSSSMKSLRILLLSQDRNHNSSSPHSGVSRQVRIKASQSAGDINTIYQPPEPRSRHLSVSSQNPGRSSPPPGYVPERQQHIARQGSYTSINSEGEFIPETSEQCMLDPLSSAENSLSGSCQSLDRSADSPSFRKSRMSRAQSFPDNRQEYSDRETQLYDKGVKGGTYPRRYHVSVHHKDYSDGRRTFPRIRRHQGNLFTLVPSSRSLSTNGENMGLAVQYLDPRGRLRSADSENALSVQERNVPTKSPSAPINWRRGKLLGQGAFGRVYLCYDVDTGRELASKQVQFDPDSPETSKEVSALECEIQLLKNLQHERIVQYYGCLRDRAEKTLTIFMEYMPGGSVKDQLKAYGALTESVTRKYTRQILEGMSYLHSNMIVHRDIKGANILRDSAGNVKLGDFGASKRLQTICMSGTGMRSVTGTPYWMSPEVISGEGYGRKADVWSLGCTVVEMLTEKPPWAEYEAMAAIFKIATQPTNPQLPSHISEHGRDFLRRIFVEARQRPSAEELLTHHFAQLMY
MEKK2wt PB1 HTS – raises or lowers MEK5 binding to wildtype human MEKK2 PB1 domain. Q9Y2U5. bead flow cytometry, Alexa488-MEK5 binding to MEKK2 WT; actives lie on both sides. binding response (% of control), % at 10 µM. 290,000 compounds, 1.1% hits. AID 1531; in the data active = binding response below about 67% or above about 130%
MEKK2mut PB1 HTS – signal of MEK5 binding to mutant human MEKK2 PB1 domain; bead flow cytometry, Alexa488-MEK5 binding to MEKK2 mutant; percent response, % at 10 µM; 290,000 compounds, 0.35% hits; in the data active = percent response above about 24%, passing the limit was not always enough
MEKK2wt confirm – raises or lowers MEK5 binding to wildtype human MEKK2, retest; shares compounds with MEKK3 PB1 HTS; bead flow cytometry, Alexa488-MEK5 binding to MEKK2 WT; actives lie on both sides; binding response (% of control), % at 10 µM; 5,900 compounds, 2.4% hits; in the data active = binding response below about 16% or above about 210%; inactive = in between
MEKK2mut-MEK5 – signal of MEK5 binding to mutant human MEKK2, retest; bead flow cytometry, Alexa488-MEK5 binding to MEKK2 mutant; shares compounds with MEKK3 PB1 HTS; percent response, % at 10 µM; 5,900 compounds, 2% hits; AID 1893; in the data active = percent response mostly above about 71%, no sharp cut-off; inactive = mostly below about 38%;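 also: higher means compound restores mutant binding toward wildtype level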
MEKK3-MEK5 inh – confirmation of inhibitors of MEK5 binding to human MEKK3. shares compounds with MEKK3 PB1 HTS. bead flow cytometry, Alexa488-MEK5 binding to MEKK3; stronger effect = lower value. binding response (% of control), % at 10 µM. 5,900 compounds, 1.8% hits. AID 1894;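 active = binding response below 72% of control, or above a set upper limit, though filed actives all read lower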;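 also: 100% = DMSO only wells and 0% = binding blocked by excess unlabeled MEK5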
* = called active by the depositor; [ ] = remark or other dose.

`CCOC(=O)CSc1n[nH]c(NC(=O)c2cccc(C(F)(F)F)c2)n1` gave UBC13 polyUb 2, MEKK3 PB1 HTS 83, MEKK2wt PB1 HTS 82 and MEKK2mut PB1 HTS -6.
COc1cc(N)c(Cl)cc1C(=O)N[C@@H]1CCN(CCCOc2ccc(F)cc2)C[C@@H]1OC was read as MEKK3 PB1 HTS 118, MEKK2wt PB1 HTS 129 and MEKK2mut PB1 HTS 8.
Screening Cc1cccc(NC(=O)COC(=O)c2nn(C)c(=O)c3ccccc23)c1C returned UBC13 polyUb 6.
For CC(C)c1nc2sc3c(=O)n(N)cnc3c2c2c1COC(C)(C)C2 the results were UBC13 polyUb 17, MEKK3 PB1 HTS 145*, MEKK2wt PB1 HTS 104, MEKK2mut PB1 HTS 0, MEKK2wt confirm 120, MEKK2mut-MEK5 31 and MEKK3-MEK5 inh 119.
O=C(NC12CC3CC(CC(C3)C1)C2)C1CC(=O)N(c2ccc(Br)cc2)C1 (configuration not stated) was read as UBC13 polyUb 10, MEKK3 PB1 HTS 104, MEKK2wt PB1 HTS 101 and MEKK2mut PB1 HTS 9.
`CCN1CCN(CCNC(=O)c2ccc(/C=C3\Sc4ccccc4N(Cc4ccccc4F)C3=O)cc2)CC1` gave UBC13 polyUb 38, MEKK3 PB1 HTS 103, MEKK2wt PB1 HTS 121 and MEKK2mut PB1 HTS 2.
Screening O=C(CNC(=O)c1ccccc1Cl)NCCc1cccs1 returned UBC13 polyUb 20.
Screening OC(c1cc(-c2ccc(C(F)(F)F)cc2)nc(C(F)(F)F)c1)C1CCCCN1 (configuration not stated) returned UBC13 polyUb 43, MEKK3 PB1 HTS 111, MEKK2wt PB1 HTS 165*, MEKK2mut PB1 HTS 57*, MEKK2wt confirm 153, MEKK2mut-MEK5 32 and MEKK3-MEK5 inh 103.
For COc1ccc(OC)c(NC(=S)NCCSc2ccc(C)cc2)c1 the results were UBC13 polyUb 7, MEKK3 PB1 HTS 142*, MEKK2wt PB1 HTS 112, MEKK2mut PB1 HTS 1, MEKK2wt confirm 108, MEKK2mut-MEK5 7 and MEKK3-MEK5 inh 106.
`CCCCNC(=S)N(C)/N=C/c1ccc(OCC(=O)Nc2ccc(OC)cc2)c(OC)c1` gave UBC13 polyUb -6, MEKK3 PB1 HTS 142*, MEKK2wt PB1 HTS 107, MEKK2mut PB1 HTS -1, MEKK2wt confirm 108, MEKK2mut-MEK5 2 and MEKK3-MEK5 inh 101.
For CCCN1CCN(C(=O)c2nn(-c3ccc(OC)cc3)c(=O)c3c2c2ccccc2n3C)CC1 the results were UBC13 polyUb -15, MEKK3 PB1 HTS 102, MEKK2wt PB1 HTS 102 and MEKK2mut PB1 HTS 5.
`Cc1cc(C(=O)OC(C(=O)Nc2ccc(C)c(Cl)c2)c2ccccc2)c(C)o1` (configuration not stated) gave MEKK3 PB1 HTS 105, MEKK2wt PB1 HTS 147*, MEKK2mut PB1 HTS 13, MEKK2wt confirm 127, MEKK2mut-MEK5 10 and MEKK3-MEK5 inh 103.
For Cc1ccc(-n2cc(CN3CCC(CO)(Cc4cccc(C(F)(F)F)c4)CC3)cn2)cc1 the results were UBC13 polyUb 11, MEKK3 PB1 HTS 112, MEKK2wt PB1 HTS 227*, MEKK2mut PB1 HTS 123*, MEKK2wt confirm 152, MEKK2mut-MEK5 17 and MEKK3-MEK5 inh 96.
CC(C)NC(=O)C1CCN(C(=O)N(C)C)CC1 was read as UBC13 polyUb -3, MEKK3 PB1 HTS 1.0*[inhibitor], MEKK2wt PB1 HTS -3.0*[inhibitor], MEKK2mut PB1 HTS -20, MEKK2wt confirm 97, MEKK2mut-MEK5 -2 and MEKK3-MEK5 inh 98.
Screening CC(=O)NC(CC(=O)OCC(=O)N1CCN(S(=O)(=O)c2ccc(C)cc2C)CC1)c1ccccc1 (configuration not stated) returned UBC13 polyUb -10.
For CCN1c2ccccc2-c2nc3ccccc3n2C1c1cccs1 (configuration not stated) the results were UBC13 polyUb 7, MEKK3 PB1 HTS 0.0*[inhibitor], MEKK2wt PB1 HTS 0.0*[inhibitor], MEKK2mut PB1 HTS -5, MEKK2wt confirm 104, MEKK2mut-MEK5 0 and MEKK3-MEK5 inh 105.
`Cc1noc(C)c1NC(=O)N(C)C[C@H]1Oc2ccc(NC(=O)c3ccncc3)cc2C(=O)N([C@H](C)CO)C[C@@H]1C` gave UBC13 polyUb 12.
`Cc1nc2c3ccccc3n(Cc3ccccc3F)c2s1` gave UBC13 polyUb 5, MEKK3 PB1 HTS 100, MEKK2wt PB1 HTS 95 and MEKK2mut PB1 HTS -2.
Screening CSc1cccc(CN(C)C(=O)C2CCC(=O)N(CCCN3CCCC3=O)C2)c1 (configuration not stated) returned UBC13 polyUb 4, MEKK3 PB1 HTS 103, MEKK2wt PB1 HTS 101 and MEKK2mut PB1 HTS 1.
For CC(C)[C@H](NC(=O)c1ccc(C(C)(C)C)cc1)C(=O)N1CCN(Cc2ccc3c(c2)OCO3)CC1 the results were UBC13 polyUb -12.
`Cc1ccc(C(=O)Nc2c(N)nc(SCC(=O)NCC3CCCO3)[nH]c2=O)cc1` (configuration not stated) gave UBC13 polyUb -11, MEKK3 PB1 HTS 101, MEKK2wt PB1 HTS 103 and MEKK2mut PB1 HTS 1.
COc1ccc(CN2CCC(n3nccc3NC(=O)C3CCCC3)CC2)cc1 was read as UBC13 polyUb 1, MEKK3 PB1 HTS 108, MEKK2wt PB1 HTS 144*, MEKK2mut PB1 HTS 20, MEKK2wt confirm 142, MEKK2mut-MEK5 26 and MEKK3-MEK5 inh 110.
C/C(=N\OCC(=O)OC(C)C(=O)Nc1ccc(C(N)=O)cc1)c1ccc2c(c1)OCO2 (configuration not stated) was read as UBC13 polyUb -2, MEKK3 PB1 HTS 95, MEKK2wt PB1 HTS 95 and MEKK2mut PB1 HTS 2.
Screening COc1ccc(C2CC2/C(C)=N/OC(=O)c2ccc(F)cc2)cc1 (configuration not stated) returned UBC13 polyUb 2, MEKK3 PB1 HTS 141*, MEKK2wt PB1 HTS 125, MEKK2mut PB1 HTS 4, MEKK2wt confirm 108, MEKK2mut-MEK5 9 and MEKK3-MEK5 inh 109.
`COCCCNC(=S)N/N=C/c1ccc(OC)c(Br)c1` gave UBC13 polyUb 0, MEKK3 PB1 HTS 104, MEKK2wt PB1 HTS 97 and MEKK2mut PB1 HTS -1.
Screening CC(/C=N/n1c(-c2ccco2)n[nH]c1=S)=C\c1ccccc1 returned UBC13 polyUb -7, MEKK3 PB1 HTS 134*, MEKK2wt PB1 HTS 104, MEKK2mut PB1 HTS 0, MEKK2wt confirm 98, MEKK2mut-MEK5 -2 and MEKK3-MEK5 inh 102.
`CC(C)CCn1c(Br)nc2c1c(=O)n(CC(N)=O)c(=O)n2C` gave UBC13 polyUb -3, MEKK3 PB1 HTS 2.0*[inhibitor], MEKK2wt PB1 HTS 2.0*[inhibitor], MEKK2mut PB1 HTS -15, MEKK2wt confirm 99, MEKK2mut-MEK5 -3 and MEKK3-MEK5 inh 99.

Screening results (PubChem)
